A selection: hits, their analogues and other compounds. The true share with any hit is near 2.8%.
ERb SRC1 inh: blocks coactivator binding to human estrogen receptor beta; TR-FRET ER-beta LBD / SRC1-Cy5 peptide binding; receptor agonist-loaded with 1 µM estradiol; Q92731; inhibition, % at 25.6 µM; actives 1.3% (n = 86,000); AID 633;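 active = compounds whose percent inhibition of the receptor-coactivator binding signal exceeds about 50% in the single-dose screen, limit read from the data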;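 also: 0% = receptor plus peptide wells without compound and 100% = peptide-only wells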
MRP-1 activ: activates MRP-1; viability increase, % at 10 µM; actives 0.61% (n = 140,000); AID 799; H69AR cells + doxorubicin, viability rescue, CellTiter-Glo;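 active = viability gain under doxorubicin at or above a set limit, the compound median plus 3 SD, cut at about 4.7% in these data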;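 also: MRP-1 overexpressing cells given doxorubicin 25 µM after compound pretreatment; 18-22 h compound pretreatment then 72 h with doxorubicin before readout; 0% = doxorubicin-only wells and 100% = vehicle-treated cells without doxorubicin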
MRP resist rev: compounds reversing MRP-mediated drug resistance; actives 0.04% (n = 85,000); differential viability (reversal), % at 10 µM; H69AR cells + 2 uM doxorubicin, CellTiter-Glo, 72 h; AID 602;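 active = viability drop by adding the cancer drug above about 55%, with treated viability meeting a 40% cutoff, limit read from the data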;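 also: viability without doxorubicin minus viability with 2 µM doxorubicin for each compound; larger differential means the compound sensitizes cells more to doxorubicin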
ERa coact pot: enhances coactivator binding to human estrogen receptor alpha; P03372; TR-FRET ERalpha-LBD/SRC-Cy5 coactivator binding, 2 h; 100 = basal binding, no effect; coactivator binding (% of control), % at 25.6 µM; actives 1.3% (n = 86,000); AID 639; in the data active = activity above about 200%;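 also: binding measured in presence of low estradiol as agonist stimulus; 0% = peptide alone without receptor and 100% = receptor with peptide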
Target sequence (P03372 whole entry, looked up, the tested form may be a part): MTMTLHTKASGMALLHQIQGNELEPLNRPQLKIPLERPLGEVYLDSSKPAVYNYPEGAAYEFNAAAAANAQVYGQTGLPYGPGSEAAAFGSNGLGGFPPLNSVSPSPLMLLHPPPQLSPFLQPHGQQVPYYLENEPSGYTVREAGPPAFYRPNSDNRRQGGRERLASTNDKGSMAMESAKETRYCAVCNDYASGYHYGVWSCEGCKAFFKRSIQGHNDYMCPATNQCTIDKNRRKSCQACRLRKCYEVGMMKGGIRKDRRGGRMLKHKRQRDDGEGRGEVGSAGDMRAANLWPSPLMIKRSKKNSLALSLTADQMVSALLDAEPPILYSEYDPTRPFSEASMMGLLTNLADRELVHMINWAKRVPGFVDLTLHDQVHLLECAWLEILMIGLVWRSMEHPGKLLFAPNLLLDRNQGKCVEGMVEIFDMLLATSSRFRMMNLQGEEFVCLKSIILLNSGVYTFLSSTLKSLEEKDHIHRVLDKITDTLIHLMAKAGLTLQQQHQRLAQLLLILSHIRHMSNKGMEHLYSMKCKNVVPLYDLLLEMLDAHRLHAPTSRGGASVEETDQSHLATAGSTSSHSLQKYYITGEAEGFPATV
Smad3 FoxH1 inh: blocks human Smad3 binding to FoxH1 peptide; P84022; TR-FRET Smad3/Dy647-FoxH1 peptide binding, europium anti-His; inhibition, % at 25 µM; actives 0.29% (n = 88,000); AID 630;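 active = compounds that reduce the energy-transfer binding signal between the protein and its labelled peptide by more than half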;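 also: 0% = Smad3 plus labelled peptide maximal FRET and 100% = peptide-only background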
ERa coact inh: ER-alpha (human) coactivator binding inhibition; AID 629; actives 1.7% (n = 86,000); inhibition, % at 25.6 µM; TR-FRET ER-alpha LBD / SRC-1 peptide, estradiol-bound; P03372; in the data active = inhibition above about 50%;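 also: 0% = receptor plus peptide control and 100% = peptide only without receptor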
* marks the source's active call; other numbers are inactive results; nt = not tested or not shown; [ ] = remark or other dose.

SMILES | ERb SRC1 inh | MRP-1 activ | MRP resist rev | ERa coact pot | Smad3 FoxH1 inh | ERa coact inh
O=C(Nc1ccc(Cl)cn1)c1cc2ccccc2o1 | 4 | -1 | -10 | 102 | 3 | -1
N#CC(CO)(Cc1ccc(OC(F)F)cc1)c1nc2ccccc2[nH]1 (stereo not given) | nt | -2 | nt | nt | nt | nt
CN1CCN(CCCN)CC1 | nt | nt | nt | nt | -5 | nt
N#Cc1ccc(NC(=O)c2sc3cc(C(F)(F)F)cnc3c2-c2cccs2)cc1 | 17 | -1 | -2 | 330*[fluorescence artefact?] | 5 | 18
CC(C)OC(=O)CSc1nnc(-c2ccncc2)n1N | 7 | 0 | 3 | 111 | -3 | 18
CC(C)Cn1c(N)c(C(=O)CSc2cc(Cl)ccc2Cl)c(=O)n(C)c1=O | nt | -1 | nt | nt | nt | nt
CCC(C)Sc1nc2c(cnn2-c2ccccc2)c(=O)[nH]1 (stereo not given) | -5 | -2 | -4 | 114 | -2 | 2
C=CCn1c(COc2ccc(Cl)cc2)nnc1SCC(=O)NCC(=O)OCC | -5 | 0 | -2 | 116 | -2 | -7
CCOC(=O)Cc1c(C)nc2c(-c3ccc(Cl)cc3)c(C)[nH]n2c1=O | 18 | -4 | -17 | 248*[fluorescence artefact?] | 11 | 32
COc1ccc(-c2nnc3sc(-c4ccccc4OC)nn23)cc1 | 15 | nt | -7 | 234* | -90 | 4
O=C(c1cc(-c2ccco2)on1)N1CCCc2ccccc21 | 52* | -1 | 2 | 95 | 10 | 66*
CCOC(=O)CC(=O)CSc1nc(N)c(C#N)c(-c2ccc(Cl)cc2)c1C#N | 19 | 0 | -2 | 220*[fluorescence artefact?] | 5 | 15
Cc1[nH]c2ccc(-c3nnc(SCC(=O)c4ccccc4F)o3)cc2c1C | 46 | 4 | -4 | 62 | 0 | 70*
O=C(CSc1nnc(COc2ccc(Cl)cc2)o1)N1c2ccccc2CCc2ccccc21 | -3 | 0 | -54 | 109 | 5 | -1
CC(=O)c1ccc(NC(=O)CCCN2C(=O)/C(=C/C(C)=C/c3ccccc3)SC2=S)cc1 | nt | 6.1* | nt | nt | nt | nt
Cc1ccc(-c2csc3nnc(SCC(=O)Nc4nsc(-c5ccccc5)n4)n23)cc1 | 14 | 1 | -5 | 137 | -123 | 32
O=C(Cn1cc(C(=O)c2cccs2)c2ccccc21)NC1CCCCC1 | -16 | -1 | -6 | 95 | 10 | -11
O=C(Oc1ccc2c(c1)OCC2=O)c1ccccc1 | 55* | 0 | -18 | 86 | -8 | 44
COc1ccc2nccc(SCC(=O)O)c2c1 | nt | nt | nt | nt | 1 | nt
N=C(N)SCc1nc(-c2ccc(Cl)cc2)no1 | nt | nt | nt | nt | 15 | nt
CC(C)CO[C@H](c1ccc2c(c1)OCO2)[C@H](C)Br | nt | nt | nt | nt | 4 | nt
CCN1C(=O)/C(=C2/C(=O)N3c4c(cc(OC(C)=O)cc42)C(C)=CC3(C)C)SC1=S | nt | -3 | nt | nt | nt | nt
CCc1ccc2c(c1)N(C[C@H](C)CN(C)C)c1ccccc1S2 | nt | nt | nt | nt | -5 | nt
CCOC(=O)c1cc(-c2ccccc2)sc1NC(=O)C(C)Sc1nnc(C)s1 (stereo not given) | nt | 9.2* | nt | nt | nt | nt
CCNc1ccc(C(=O)OCC(=O)c2cc(C)n(Cc3ccc4c(c3)OCO4)c2C)cc1[N+](=O)[O-] | nt | 5.2* | nt | nt | nt | nt
SMILES | ERb SRC1 inh | MRP-1 activ | MRP resist rev | ERa coact pot | Smad3 FoxH1 inh | ERa coact inh
CCn1c(C(=O)N2CCCC(C(=O)NCCc3ccc(C)cc3)C2)cc2sccc21 (stereo not given) | -8 | -1 | -26 | 100 | 0 | -60
O=c1c(-c2nnc(SCc3ccc(Cl)cc3)o2)cccn1Cc1ccccc1 | nt | 5.4* | nt | nt | nt | nt
O=C(O)[C@H]1CCCC[C@@H]1c1c2ccc(=O)c(O)c-2oc2c(O)c(O)ccc12 | nt | nt | nt | nt | 101* | nt
COc1ccccc1NC(=O)Cn1nnc(-c2ccccc2NC(=O)c2ccco2)n1 | 16 | -1 | -18 | 84 | 2 | -38
O=C(O)c1ccc(NC(=O)C2(c3ccccc3)CCOCC2)cc1 | -23 | 0 | 6 | 109 | 6 | -22
COc1ccc2c(Cl)c(-c3nnc(SCC(=O)c4ccccc4)n3C)sc2c1 | -14 | -1 | -1 | 241* | 2 | 8
CN[C@@H](c1ccncc1)[C@@H](NC)c1ccncc1 | nt | nt | nt | nt | -10 | nt
CCN(CC(=O)O)CC(=O)O | nt | nt | nt | nt | -8 | nt
O=C(O)C(Cc1cccs1)C(=O)O | nt | nt | nt | nt | 10 | nt
Cc1nc(=O)c(-c2ccccc2)c(C)n1-c1ccc(S(N)(=O)=O)cc1 | -28 | 6.8* | 9 | 96 | -3 | -38
Cc1nc(NC(=S)NC(=O)c2ccccc2)sc1C(=O)N(C)C | nt | 7.7* | nt | nt | nt | nt
COc1cc(NC(=O)c2cccs2)c(C(=O)OCC(=O)NCc2ccccc2)cc1OC | 3 | 0 | -3 | 269* | -4 | 16
CC(=O)Nc1nc2c(c3c1c(=O)oc1ccccc13)CC(C)CC2 (stereo not given) | 8 | -4 | 10 | 227*[fluorescence artefact?] | 38 | 12
O[C@@H](COc1cccc2ccccc12)CN1CCOCC1 | nt | nt | nt | nt | -4 | nt
COc1ccc(NC(=O)Nc2ccc(OC)cc2)cc1 | 7 | -1 | -1 | 107 | 8 | -1
Cc1nc(Nc2nc(CSc3nc4ccccc4[nH]3)cc(=O)[nH]2)nc2ccccc12 | nt | -3 | nt | nt | nt | nt
O=C(NC(=O)c1ccc(Cl)cc1)Nc1cc(N2CCCCC2)ncn1 | 65*[fluorescence artefact?] | nt | -12 | 243* | 8 | 72*[fluorescence artefact?]
NCCc1nc(-c2nc(C(=O)O)cs2)cs1 | nt | nt | nt | nt | -6 | nt
Cc1ccc(NS(=O)(=O)c2ccc(Cl)c(C(=O)Nc3ccccc3-c3nc4ccccc4[nH]3)c2)cc1C | nt | -4 | nt | nt | nt | nt
CCNC(=O)CC1C(=O)N(c2ccc(F)cc2)C(=O)N1Cc1ccc(OC)cc1 (stereo not given) | -3 | -4 | 11 | 138 | 2 | 55*[fluorescence artefact?]
CCOC(=O)c1cc(-c2ccccc2)sc1NC(=O)C(C)Sc1nnnn1C (stereo not given) | -1 | 4 | 5 | 118 | -1 | -11
C=CCn1c(SCc2csc(C)n2)nc2sc3c(c2c1=O)CCCC3 | 6 | 1 | -1 | 100 | 19 | 72*[fluorescence artefact?]
COc1cc(/C=c2\s/c(=C(/C#N)C(=O)N3CCCC3)n(-c3ccccc3)c2=O)ccc1O | 19 | -1 | -10 | 64 | -2 | 59*
COCCCn1c(=N)c(C(N)=S)cc2c(=O)n3cccc(C)c3nc21 | 35 | nt | 11 | 37 | -11 | 69*[fluorescence artefact?]
CCOC(=O)c1ccc(NC(=O)CSc2nnc(CNc3ccc(OC)cc3)n2C)cc1 | 35 | -2 | -1 | 93 | 13 | 52*
SMILES | ERb SRC1 inh | MRP-1 activ | MRP resist rev | ERa coact pot | Smad3 FoxH1 inh | ERa coact inh
CN(C)CCCN(C(=O)c1ccc2c(c1)CCCC2)c1nc2ccc(Cl)cc2s1 | nt | -6 | nt | nt | nt | nt
COc1cccc(N2C(=O)C3CCCN3C2c2ccc(Cl)cc2)c1 (stereo not given) | -14 | -3 | 15 | 114 | 5 | -2
CSc1ccc(C2C(C#N)=C(N)Oc3c2ccc(=O)c2c(C)oc(C)c32)cc1 (stereo not given) | 58* | -4 | 4 | 64 | 8 | 78*
CCOC(=O)Cc1csc(NC(=O)c2c(-c3ccccc3)noc2C)n1 | 0 | 4.9* | 7 | 126 | 2 | -5
C[C@@H](SCc1ccccc1)C(=O)O | nt | nt | nt | nt | -5 | nt
Cc1cc(-c2nn3c(-c4ccccc4)nnc3s2)c2ccccc2n1 | 36 | -4 | 10 | 98 | 0 | 73*
CC1(C)C(=O)C2(CCCC2)C(=O)OC1c1ccco1 (stereo not given) | -9 | -1 | 7 | 102 | 6 | -1
